# Source: article PMC7862700, “An all-to-all approach to the identification of sequence-specific readers for epigenetic DNA modifications on cytosine”
# What was measured:
# Assay in all cases: DAPPL (digital affinity profiling via proximity ligation, sequencing); 10 mM Tris-HCl pH 7.5, 50 mM NaCl, 1 mM DTT, 4% glycerol, room temperature, 30 min; GST-TFs on glutathione beads, 16-mer random dsDNA library, 0.1% formaldehyde crosslink after washing; high values mean tight binding
# FEV = molecular target: T1, FEV (Homo sapiens, UniProt Q99581 1-238); conditions: protein: recombinant; tags: N-terminal GST; dsDNA, one strand shown
# T1 sequence: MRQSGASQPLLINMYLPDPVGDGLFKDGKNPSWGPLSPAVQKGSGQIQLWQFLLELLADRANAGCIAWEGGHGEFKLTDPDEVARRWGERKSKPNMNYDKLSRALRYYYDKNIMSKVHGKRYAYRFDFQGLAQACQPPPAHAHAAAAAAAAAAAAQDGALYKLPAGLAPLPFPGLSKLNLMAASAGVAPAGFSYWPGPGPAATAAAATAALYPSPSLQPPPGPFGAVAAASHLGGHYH
# Procedure, shortened: (§1)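 The binding signal reported is, for every hexamer, its read frequency for a factor over its read frequency for the tag-only sample. Reads came from pools of yeast-expressed, GST-fused human transcription factors on glutathione beads, barcoded with DNA and mixed with that sample, which were incubated with 200 nmole of a random double-stranded 16-mer DNA library in Tris/NaCl/DTT/glycerol buffer at room temperature for 30 min. After washing, the pools were crosslinked with 0.1% formaldehyde, proximity-ligated with BsaI/T4 ligase for 1 h at 37 °C, PCR-amplified and sequenced on an Illumina NextSeq500.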
# ETV5 = ETV5 (Homo sapiens, UniProt P41161 1-510); conditions: protein: recombinant; tags: N-terminal GST; dsDNA, one strand shown
# Procedure, shortened: as §1
# HSF1 = HSF1 (Homo sapiens, UniProt Q00613 1-529); conditions: protein: recombinant; tags: N-terminal GST; chain copies: 3; dsDNA, one strand shown
# Procedure, shortened: as §1
# SPIC = molecular target: T2, SPIC (Homo sapiens, UniProt Q8N5J4 1-248); conditions: protein: recombinant; tags: N-terminal GST; dsDNA, one strand shown
# T2 sequence: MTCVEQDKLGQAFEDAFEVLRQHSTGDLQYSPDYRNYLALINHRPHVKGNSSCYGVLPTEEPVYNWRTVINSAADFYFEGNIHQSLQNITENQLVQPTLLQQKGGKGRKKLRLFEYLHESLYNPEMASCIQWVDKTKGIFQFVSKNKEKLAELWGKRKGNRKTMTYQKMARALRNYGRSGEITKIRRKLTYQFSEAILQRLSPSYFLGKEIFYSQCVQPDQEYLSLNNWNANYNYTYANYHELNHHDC
# Procedure, shortened: as §1
# ELF4 = ELF4 (Homo sapiens, UniProt Q99607 1-663); conditions: protein: recombinant; tags: N-terminal GST; dsDNA, one strand shown
# Procedure, shortened: as §1
# ELK4 = molecular target: T3, ELK4 (Homo sapiens, UniProt P28324-2 1-405); conditions: protein: recombinant; tags: N-terminal GST; dsDNA, one strand shown
# T3 sequence: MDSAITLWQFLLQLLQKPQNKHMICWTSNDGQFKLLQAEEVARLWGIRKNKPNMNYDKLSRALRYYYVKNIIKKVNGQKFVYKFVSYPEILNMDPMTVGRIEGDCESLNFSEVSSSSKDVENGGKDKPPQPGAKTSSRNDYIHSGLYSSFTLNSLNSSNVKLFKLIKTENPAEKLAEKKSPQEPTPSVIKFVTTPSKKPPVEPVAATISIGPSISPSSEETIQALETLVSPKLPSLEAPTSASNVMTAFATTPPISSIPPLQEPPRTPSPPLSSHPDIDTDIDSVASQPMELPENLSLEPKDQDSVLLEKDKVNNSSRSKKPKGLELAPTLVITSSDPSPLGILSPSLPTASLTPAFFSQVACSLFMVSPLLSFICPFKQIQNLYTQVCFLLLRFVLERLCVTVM
# Procedure, shortened: as §1
# ETV2 = molecular target: T4, ETV2 (Homo sapiens, UniProt O00321 1-342); conditions: protein: recombinant; tags: N-terminal GST; dsDNA, one strand shown
# T4 sequence: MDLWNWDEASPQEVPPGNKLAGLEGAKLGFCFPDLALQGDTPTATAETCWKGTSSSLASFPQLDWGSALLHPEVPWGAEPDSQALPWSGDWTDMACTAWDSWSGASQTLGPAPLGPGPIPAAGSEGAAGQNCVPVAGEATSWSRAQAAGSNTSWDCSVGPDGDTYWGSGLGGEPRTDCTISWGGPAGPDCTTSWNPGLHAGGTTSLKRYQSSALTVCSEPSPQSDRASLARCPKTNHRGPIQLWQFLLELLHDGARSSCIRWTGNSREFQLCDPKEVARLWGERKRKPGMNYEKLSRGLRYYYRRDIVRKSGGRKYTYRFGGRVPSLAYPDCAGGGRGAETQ
# Procedure, shortened: as §1
# ELF3 = molecular target: T5, ELF3 (Homo sapiens, UniProt P78545 1-371); conditions: protein: recombinant; tags: N-terminal GST; dsDNA, one strand shown
# T5 sequence: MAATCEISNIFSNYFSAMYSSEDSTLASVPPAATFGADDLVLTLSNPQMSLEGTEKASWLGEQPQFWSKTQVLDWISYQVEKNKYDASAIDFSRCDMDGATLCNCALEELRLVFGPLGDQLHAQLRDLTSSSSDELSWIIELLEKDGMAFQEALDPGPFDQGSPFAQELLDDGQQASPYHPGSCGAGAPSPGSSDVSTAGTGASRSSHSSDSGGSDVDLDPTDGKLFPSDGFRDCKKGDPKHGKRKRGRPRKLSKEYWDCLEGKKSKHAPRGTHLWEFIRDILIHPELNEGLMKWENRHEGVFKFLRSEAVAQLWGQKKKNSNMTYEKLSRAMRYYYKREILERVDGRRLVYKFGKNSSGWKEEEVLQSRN
# Procedure, shortened: as §1
# CRX = CRX (Homo sapiens, UniProt O43186 1-299); conditions: protein: recombinant; tags: N-terminal GST; dsDNA, one strand shown
# Procedure, shortened: as §1
# ETV1 = ETV1 (Homo sapiens, UniProt P50549 1-477); conditions: protein: recombinant; tags: N-terminal GST; dsDNA, one strand shown
# Procedure, shortened: as §1
# ERF = molecular target: T6, ERF (Homo sapiens, UniProt P50548 1-548); conditions: protein: recombinant; tags: N-terminal GST; dsDNA, one strand shown
# T6 sequence: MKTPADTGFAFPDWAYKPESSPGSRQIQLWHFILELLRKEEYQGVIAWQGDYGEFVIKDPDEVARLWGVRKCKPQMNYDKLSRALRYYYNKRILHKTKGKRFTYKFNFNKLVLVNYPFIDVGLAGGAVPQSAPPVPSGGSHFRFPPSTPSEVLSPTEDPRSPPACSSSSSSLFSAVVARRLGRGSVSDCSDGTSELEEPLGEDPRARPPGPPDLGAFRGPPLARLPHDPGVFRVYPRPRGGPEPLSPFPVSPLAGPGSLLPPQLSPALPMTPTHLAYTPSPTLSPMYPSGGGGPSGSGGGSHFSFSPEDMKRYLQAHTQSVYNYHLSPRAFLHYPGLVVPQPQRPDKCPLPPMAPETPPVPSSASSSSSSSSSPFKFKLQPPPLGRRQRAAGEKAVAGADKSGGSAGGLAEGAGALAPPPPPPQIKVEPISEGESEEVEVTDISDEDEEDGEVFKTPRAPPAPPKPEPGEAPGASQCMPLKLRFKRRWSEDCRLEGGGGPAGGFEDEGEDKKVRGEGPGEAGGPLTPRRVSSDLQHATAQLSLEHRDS
# Procedure, shortened: as §1
# ETV3L = molecular target: T7, ETV3L (Homo sapiens, UniProt Q6ZN32 1-361); conditions: protein: recombinant; tags: N-terminal GST; dsDNA, one strand shown
# T7 sequence: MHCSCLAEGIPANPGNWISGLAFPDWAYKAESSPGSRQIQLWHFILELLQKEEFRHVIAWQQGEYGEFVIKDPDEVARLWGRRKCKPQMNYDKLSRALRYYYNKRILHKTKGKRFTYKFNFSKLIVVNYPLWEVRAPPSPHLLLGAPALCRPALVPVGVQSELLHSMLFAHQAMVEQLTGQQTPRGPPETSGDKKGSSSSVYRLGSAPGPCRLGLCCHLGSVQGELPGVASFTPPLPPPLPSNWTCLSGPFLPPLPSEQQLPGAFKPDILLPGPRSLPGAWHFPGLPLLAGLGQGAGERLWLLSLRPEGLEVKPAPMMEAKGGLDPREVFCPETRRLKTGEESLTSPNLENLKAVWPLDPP
# Procedure, shortened: as §1
# ETS2 = molecular target: T8, ETS2 (Homo sapiens, UniProt P15036 1-469); conditions: protein: recombinant; tags: N-terminal GST; dsDNA, one strand shown
# T8 sequence: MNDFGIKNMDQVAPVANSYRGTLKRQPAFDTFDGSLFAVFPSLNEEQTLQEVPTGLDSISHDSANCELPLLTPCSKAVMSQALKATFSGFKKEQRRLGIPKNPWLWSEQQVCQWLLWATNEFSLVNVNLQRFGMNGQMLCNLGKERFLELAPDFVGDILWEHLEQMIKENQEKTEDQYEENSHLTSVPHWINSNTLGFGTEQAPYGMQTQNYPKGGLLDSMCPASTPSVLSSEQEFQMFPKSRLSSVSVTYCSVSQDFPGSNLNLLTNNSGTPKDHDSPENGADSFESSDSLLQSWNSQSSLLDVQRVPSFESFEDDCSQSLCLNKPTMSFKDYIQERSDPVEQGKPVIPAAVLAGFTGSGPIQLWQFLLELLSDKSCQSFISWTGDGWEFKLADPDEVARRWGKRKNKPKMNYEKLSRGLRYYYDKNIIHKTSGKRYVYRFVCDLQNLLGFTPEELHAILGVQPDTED
# Procedure, shortened: as §1
# SPDEF = molecular target: T9, SPDEF (Homo sapiens, UniProt O95238 1-335); conditions: protein: recombinant; tags: N-terminal GST; dsDNA, one strand shown
# T9 sequence: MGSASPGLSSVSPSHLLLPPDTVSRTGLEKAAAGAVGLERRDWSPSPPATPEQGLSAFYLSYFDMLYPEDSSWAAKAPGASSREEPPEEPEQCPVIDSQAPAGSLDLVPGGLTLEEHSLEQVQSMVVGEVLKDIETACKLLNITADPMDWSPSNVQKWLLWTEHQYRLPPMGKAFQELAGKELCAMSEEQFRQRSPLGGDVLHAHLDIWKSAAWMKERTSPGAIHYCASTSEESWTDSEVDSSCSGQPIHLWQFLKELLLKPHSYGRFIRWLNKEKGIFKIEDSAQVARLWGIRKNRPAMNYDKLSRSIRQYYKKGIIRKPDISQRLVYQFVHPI
# Procedure, shortened: as §1
# ETV7 = molecular target: T10, ETV7 (Homo sapiens, UniProt Q9Y603 1-341); conditions: protein: recombinant; tags: N-terminal GST; dsDNA, one strand shown
# T10 sequence: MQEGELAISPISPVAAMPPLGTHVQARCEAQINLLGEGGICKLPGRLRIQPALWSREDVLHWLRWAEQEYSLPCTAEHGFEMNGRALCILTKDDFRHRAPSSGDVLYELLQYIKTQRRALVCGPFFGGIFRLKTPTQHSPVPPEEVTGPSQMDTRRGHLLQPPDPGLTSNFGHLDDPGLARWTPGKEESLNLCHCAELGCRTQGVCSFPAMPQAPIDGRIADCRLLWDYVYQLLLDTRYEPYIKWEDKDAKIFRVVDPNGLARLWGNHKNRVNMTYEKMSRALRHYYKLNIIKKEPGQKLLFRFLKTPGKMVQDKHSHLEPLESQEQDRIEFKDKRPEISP
# Procedure, shortened: as §1
# ELF5 = molecular target: T11, ELF5 (Homo sapiens, UniProt Q9UKW6-2 1-255); conditions: protein: recombinant; tags: N-terminal GST; dsDNA, one strand shown
# T11 sequence: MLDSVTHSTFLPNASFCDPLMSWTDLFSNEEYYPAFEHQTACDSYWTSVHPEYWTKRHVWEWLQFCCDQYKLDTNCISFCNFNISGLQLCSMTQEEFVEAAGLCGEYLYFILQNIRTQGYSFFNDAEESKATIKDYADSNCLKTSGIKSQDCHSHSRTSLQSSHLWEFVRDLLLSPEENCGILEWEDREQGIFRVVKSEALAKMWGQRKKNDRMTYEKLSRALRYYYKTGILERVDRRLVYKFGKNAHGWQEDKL
# Procedure, shortened: as §1
# ETV3 = molecular target: T12, ETV3 (Homo sapiens, UniProt P41162-2 1-143); conditions: protein: recombinant; tags: N-terminal GST; dsDNA, one strand shown
# T12 sequence: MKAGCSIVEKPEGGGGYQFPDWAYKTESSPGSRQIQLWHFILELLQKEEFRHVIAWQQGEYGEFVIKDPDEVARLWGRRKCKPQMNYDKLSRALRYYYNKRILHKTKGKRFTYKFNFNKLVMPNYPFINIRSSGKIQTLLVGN
# Procedure, shortened: as §1
# ETV6 = ETV6 (Homo sapiens, UniProt P41212 1-452); conditions: protein: recombinant; tags: N-terminal GST; dsDNA, one strand shown
# Procedure, shortened: as §1
# Chain of ELF4 (Q99607 whole entry): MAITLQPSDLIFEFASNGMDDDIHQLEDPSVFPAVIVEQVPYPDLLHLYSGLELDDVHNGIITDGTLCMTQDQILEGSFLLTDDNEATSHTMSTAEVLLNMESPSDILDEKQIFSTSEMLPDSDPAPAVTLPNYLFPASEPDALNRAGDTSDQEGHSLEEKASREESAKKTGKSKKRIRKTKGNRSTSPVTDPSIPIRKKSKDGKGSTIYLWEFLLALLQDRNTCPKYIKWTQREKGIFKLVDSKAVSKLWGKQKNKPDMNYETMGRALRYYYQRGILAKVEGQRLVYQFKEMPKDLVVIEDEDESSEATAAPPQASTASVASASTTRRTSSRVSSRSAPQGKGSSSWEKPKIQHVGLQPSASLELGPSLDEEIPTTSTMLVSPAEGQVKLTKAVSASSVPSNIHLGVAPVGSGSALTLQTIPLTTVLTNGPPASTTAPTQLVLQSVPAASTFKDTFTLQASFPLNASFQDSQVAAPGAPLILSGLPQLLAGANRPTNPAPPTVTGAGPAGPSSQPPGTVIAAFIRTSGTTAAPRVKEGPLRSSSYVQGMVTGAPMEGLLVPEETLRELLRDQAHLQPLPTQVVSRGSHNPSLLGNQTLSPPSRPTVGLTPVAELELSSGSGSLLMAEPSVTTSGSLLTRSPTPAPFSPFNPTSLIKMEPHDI
# Chain of ETV5 (P41161 whole entry): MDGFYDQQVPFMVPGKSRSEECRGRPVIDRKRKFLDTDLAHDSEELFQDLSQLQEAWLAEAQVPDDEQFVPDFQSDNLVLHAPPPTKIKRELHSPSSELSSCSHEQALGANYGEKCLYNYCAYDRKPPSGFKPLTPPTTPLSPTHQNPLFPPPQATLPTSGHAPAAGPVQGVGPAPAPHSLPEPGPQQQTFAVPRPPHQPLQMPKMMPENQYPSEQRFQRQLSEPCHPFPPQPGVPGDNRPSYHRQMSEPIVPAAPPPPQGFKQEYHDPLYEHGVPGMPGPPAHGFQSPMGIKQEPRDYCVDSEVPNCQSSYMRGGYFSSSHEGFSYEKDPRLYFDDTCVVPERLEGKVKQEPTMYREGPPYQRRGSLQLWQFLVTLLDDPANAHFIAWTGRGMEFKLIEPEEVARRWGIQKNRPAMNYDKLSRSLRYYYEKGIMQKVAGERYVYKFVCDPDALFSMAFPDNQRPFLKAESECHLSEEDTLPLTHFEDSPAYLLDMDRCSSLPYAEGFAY
# Chain of ETV6 (P41212 whole entry): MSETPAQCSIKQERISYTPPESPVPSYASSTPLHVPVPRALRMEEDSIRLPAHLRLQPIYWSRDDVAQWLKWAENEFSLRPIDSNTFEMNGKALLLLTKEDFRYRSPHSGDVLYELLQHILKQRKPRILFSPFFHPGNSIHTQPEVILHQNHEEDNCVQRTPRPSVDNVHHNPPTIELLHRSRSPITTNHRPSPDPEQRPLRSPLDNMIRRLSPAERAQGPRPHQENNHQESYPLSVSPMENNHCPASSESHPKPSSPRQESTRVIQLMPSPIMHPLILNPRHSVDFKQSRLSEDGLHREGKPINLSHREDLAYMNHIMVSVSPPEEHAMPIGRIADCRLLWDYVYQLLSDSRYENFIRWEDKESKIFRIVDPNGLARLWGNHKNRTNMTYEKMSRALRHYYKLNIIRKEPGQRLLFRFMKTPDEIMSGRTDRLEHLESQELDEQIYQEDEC
# Chain of ETV1 (P50549 whole entry): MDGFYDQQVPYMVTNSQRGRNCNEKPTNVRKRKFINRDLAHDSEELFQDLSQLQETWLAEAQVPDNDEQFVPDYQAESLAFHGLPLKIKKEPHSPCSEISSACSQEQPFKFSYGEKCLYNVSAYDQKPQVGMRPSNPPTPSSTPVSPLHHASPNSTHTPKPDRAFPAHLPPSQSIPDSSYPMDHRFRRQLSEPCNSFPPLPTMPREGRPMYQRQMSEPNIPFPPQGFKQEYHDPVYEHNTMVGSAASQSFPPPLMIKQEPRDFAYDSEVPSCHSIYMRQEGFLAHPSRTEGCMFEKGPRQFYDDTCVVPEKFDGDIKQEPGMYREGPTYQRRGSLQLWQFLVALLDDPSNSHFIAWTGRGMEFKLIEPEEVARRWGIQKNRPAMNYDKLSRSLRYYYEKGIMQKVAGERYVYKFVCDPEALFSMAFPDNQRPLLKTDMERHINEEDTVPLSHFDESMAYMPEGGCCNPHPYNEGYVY
# Chain of HSF1 (Q00613 whole entry): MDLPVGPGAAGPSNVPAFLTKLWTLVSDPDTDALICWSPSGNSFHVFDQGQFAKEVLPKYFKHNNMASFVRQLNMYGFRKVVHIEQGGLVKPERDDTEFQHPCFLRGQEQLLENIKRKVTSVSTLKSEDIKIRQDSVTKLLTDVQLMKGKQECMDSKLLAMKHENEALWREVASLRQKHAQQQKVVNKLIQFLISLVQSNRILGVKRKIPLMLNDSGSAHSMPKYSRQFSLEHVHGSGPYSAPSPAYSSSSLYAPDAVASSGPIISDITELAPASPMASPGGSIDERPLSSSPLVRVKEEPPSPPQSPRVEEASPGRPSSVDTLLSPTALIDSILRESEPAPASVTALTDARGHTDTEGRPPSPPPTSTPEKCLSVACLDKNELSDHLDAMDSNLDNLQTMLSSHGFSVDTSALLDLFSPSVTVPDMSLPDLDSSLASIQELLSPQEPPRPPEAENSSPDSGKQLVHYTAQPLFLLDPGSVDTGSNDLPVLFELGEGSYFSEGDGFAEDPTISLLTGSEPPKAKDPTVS
# Chain of CRX (O43186 whole entry): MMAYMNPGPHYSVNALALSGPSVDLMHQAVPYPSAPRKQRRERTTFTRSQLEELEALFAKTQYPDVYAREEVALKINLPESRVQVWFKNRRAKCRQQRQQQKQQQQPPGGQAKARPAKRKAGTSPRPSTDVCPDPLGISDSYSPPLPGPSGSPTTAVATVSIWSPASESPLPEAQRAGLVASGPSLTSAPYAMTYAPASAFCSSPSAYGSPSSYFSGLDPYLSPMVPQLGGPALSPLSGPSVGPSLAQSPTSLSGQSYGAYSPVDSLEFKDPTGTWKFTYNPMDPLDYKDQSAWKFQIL
sequence,measurement,setting,value
TATTTT,binding signal,FEV,"1.23 fold enrichment (6-mer frequency, TF over GST control)"
same,binding signal,ETV5,"1.39 fold enrichment (6-mer frequency, TF over GST control)"
same,binding signal,HSF1,"1.5 fold enrichment (6-mer frequency, TF over GST control)"
same,binding signal,SPIC,"1.42 fold enrichment (6-mer frequency, TF over GST control)"
same,binding signal,ELF4,"1.4 fold enrichment (6-mer frequency, TF over GST control)"
same,binding signal,ELK4,"1.49 fold enrichment (6-mer frequency, TF over GST control)"
same,binding signal,ETV2,"1.45 fold enrichment (6-mer frequency, TF over GST control)"
same,binding signal,ELF3,"1.36 fold enrichment (6-mer frequency, TF over GST control)"
same,binding signal,CRX,"1.77 fold enrichment (6-mer frequency, TF over GST control)"
same,binding signal,ETV1,"1.48 fold enrichment (6-mer frequency, TF over GST control)"
same,binding signal,ERF,"1.19 fold enrichment (6-mer frequency, TF over GST control)"
same,binding signal,ETV3L,"1.41 fold enrichment (6-mer frequency, TF over GST control)"
same,binding signal,ETS2,"1.35 fold enrichment (6-mer frequency, TF over GST control)"
same,binding signal,SPDEF,"1.24 fold enrichment (6-mer frequency, TF over GST control)"
same,binding signal,ETV7,"1.49 fold enrichment (6-mer frequency, TF over GST control)"
same,binding signal,ELF5,"1.29 fold enrichment (6-mer frequency, TF over GST control)"
same,binding signal,ETV3,"1.39 fold enrichment (6-mer frequency, TF over GST control)"
same,binding signal,ETV6,"1.36 fold enrichment (6-mer frequency, TF over GST control)"
